Test results taken from paper PMC4336329 (PLoS ONE, 2015).
Screen size: about 310,000 compounds; about 14,000 (4.5%) showed an effect of 50% or more. The effect is printed as a negative number. This is one part of a sample in which strong results are shown more often than they occur.

Biological target: human ether-à-go-go-related gene (hERG) potassium channel (human, UniProt Q12809)
Assay: primary screen, population patch clamp on CHO cells stably expressing hERG; higher = less effect of the substance
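Also: peak tail current of the secondary pulse compared with the same well before compound.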

Chain of human ether-à-go-go-related gene (hERG) potassium channel (Q12809 whole entry, looked up): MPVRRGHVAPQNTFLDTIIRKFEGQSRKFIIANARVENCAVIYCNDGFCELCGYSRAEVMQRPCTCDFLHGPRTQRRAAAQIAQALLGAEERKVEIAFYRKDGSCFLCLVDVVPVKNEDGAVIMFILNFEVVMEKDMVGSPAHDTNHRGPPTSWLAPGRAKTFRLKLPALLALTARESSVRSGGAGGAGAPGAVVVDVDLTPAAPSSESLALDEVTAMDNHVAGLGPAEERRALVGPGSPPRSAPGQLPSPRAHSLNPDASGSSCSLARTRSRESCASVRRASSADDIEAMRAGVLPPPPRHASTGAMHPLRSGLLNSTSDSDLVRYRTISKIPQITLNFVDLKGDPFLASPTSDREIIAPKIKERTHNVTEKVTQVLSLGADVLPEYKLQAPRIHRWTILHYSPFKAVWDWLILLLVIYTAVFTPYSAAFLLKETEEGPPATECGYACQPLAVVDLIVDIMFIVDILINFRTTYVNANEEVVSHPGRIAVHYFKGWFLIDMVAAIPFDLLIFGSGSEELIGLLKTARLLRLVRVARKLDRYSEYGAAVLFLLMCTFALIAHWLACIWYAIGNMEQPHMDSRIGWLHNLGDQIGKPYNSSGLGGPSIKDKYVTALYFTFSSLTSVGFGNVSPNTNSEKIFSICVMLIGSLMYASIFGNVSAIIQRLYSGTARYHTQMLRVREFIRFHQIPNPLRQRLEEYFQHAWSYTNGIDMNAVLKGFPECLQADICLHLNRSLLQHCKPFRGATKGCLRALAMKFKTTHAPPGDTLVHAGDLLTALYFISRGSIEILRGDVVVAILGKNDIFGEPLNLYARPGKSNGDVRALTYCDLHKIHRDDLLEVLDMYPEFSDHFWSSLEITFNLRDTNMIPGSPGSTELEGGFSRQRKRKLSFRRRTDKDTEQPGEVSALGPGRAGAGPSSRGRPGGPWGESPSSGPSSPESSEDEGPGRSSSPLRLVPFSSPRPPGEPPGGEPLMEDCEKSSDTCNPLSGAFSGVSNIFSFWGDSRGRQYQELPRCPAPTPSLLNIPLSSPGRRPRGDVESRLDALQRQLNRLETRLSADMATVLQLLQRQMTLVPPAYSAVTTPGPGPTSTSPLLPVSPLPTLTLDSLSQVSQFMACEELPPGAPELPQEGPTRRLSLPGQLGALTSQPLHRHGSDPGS

SMILES | hERG current change (%, negative = inhibition) at 10uM [%]
N#Cc1ccc(-c2csc(NNC(=O)c3ccccc3)n2)cc1 | 0.0899
CCn1c(SCC(=O)NC(=O)c2ccccc2OC)nc2ccccc21 | -70.8
CN(C)C(=O)CSc1ccc(S(=O)(=O)N2CCOCC2)cn1 | 10.6
C=C(C)COc1ccc(-c2nc(N)ncc2-c2ccc(Br)cc2)c(O)c1 | 23.6
C=CCc1cc(Cl)ccc1OCCN(C)C.O=C(O)C(=O)O | -42
O=c1[nH]c2ccccc2c2nc(-c3cccc(S(=O)(=O)N4CCCC4)c3)nn12 | 21.2
CCOC(=O)c1cnn(-c2cc(C)c3ccccc3n2)c1N | -1.77
O=C(NCCCNc1ccc(C(F)(F)F)cc1[N+](=O)[O-])c1cc(F)c(F)cc1Cl | -15.7
CCSc1nc2c(c(=O)n1-c1ccc(F)cc1)SCC2 | -4.12
Cn1c(=O)[nH]c(=O)c2c1nc(NC1CCCC1)n2Cc1ccccc1 | 15.8
O=C(c1nn(-c2ccccc2)c(=O)c2ccccc12)N1CCN(c2ccccn2)CC1 | -16.5
O=C(CCN1C(=O)S/C(=C\c2ccccc2)C1=O)NCCCn1ccnc1 | -38.4
CCOC(=O)C1(CCOc2ccccc2)CCN(Cc2ccccc2O)CC1 | -30.8
CCC(C)(C)NC(=O)C(c1ccncc1)N(Cc1ccc(C)cc1)C(=O)c1csnn1 (stereo not shown) | -14.1
O=C(C1CCCN(S(=O)(=O)c2cccc3nsnc23)C1)N1CCCCCC1 (stereo not shown) | -16.8
Br.CC(=O)Nc1ccc(-c2csc(N/N=C\c3ccncc3)n2)cc1 | 4.43
O=C(NCc1ccccc1CN1CCCC1)c1cccc(S(=O)(=O)Nc2ccc(F)cc2)c1 | -75.2
S=C(NCCCN1CCOCC1)Nc1ccc(-c2nc3ccccc3[nH]2)cc1 | -11.7
CN(C)CCCNC1=CC(=O)CC(c2ccccc2)C1 (stereo not shown) | 3.58
CCCCCCC1NC(C(=O)O)CS1 (stereo not shown) | -0.451
Cc1ccccc1C(N)c1ccncc1.Cl (stereo not shown) | 2.52
COC(=O)[C@@]1(Cc2ccc(F)cc2)[C@H]2c3cc(C(=O)N(C)C)n(CCc4ccc(OC)c(Br)c4)c3C[C@H]2CN1C(=O)c1ccccc1 | -2.99

SMILES | hERG current change (%, negative = inhibition) at 10uM [%]
Cc1ccc(Cn2c(=N)c(C(=O)NC3CCCC3)cc3c(=O)n4ccccc4nc32)cc1 | -92.7
O=C(CN(C(=O)CCC(=O)Nc1ccccn1)c1ccc(F)cc1)NCc1ccco1 | 14.2
Cc1ccc2c(c1)N(C(=O)CCC(=O)NC1CCCCCC1)CC(C)O2 (stereo not shown) | -18.5
COc1ccc(CN2CCN(C3CCC3)CC2CCO)c(F)c1 (stereo not shown) | 9.71
COc1ccc(C(=O)CN2CCN(S(=O)(=O)c3cccc([N+](=O)[O-])c3)CC2)cc1OC | -5.28
COc1ccccc1C1N(c2cc(Cl)ccc2OC)C(=O)C2CCCN21 (stereo not shown) | 1.23
Cc1ccc(OCC(=O)N2CCN(c3ccc([N+](=O)[O-])c(N4CCOCC4)c3)CC2)cc1 | -71.4
CCOC(=O)c1ccc(S(=O)(=O)N2CCN(CC(O)COc3ccc(C#N)cc3)CC2)cc1.O=C(O)C(=O)O (stereo not shown) | -63.2
CC1CN(CC(O)COc2ccc(C#N)cc2)CCN1CC(O)COc1ccc(C#N)cc1 (stereo not shown) | -77.2
CCn1cc([N+](=O)[O-])c(C(=O)NCc2ccc(Cl)cc2)n1 | -6.18
Cc1ccc2nc(NC(=O)CSc3nc(=O)n(CCCN(C)C)c4c3CCC4)sc2c1 | -50.2
Cc1cc(N2CCN(C)CC2)nc2ccc(NC(=S)NCCC(C)C)cc12 | -51.2
CCC(=O)OCC(=O)Nc1cc(S(=O)(=O)N(C)C)ccc1Cl | 17.1
COc1cc(OC)c(CN2CCCCCCC2)cc1Br | -22.4
CCC(CC)c1nnc(NC(=O)c2c(-c3ccccc3)noc2C)s1 | -9.78
COc1cnn(-c2ccc(Br)cc2)c(=O)c1SCc1ccccc1 | -65.6
CCOC(=O)C1(Cc2ccccc2Cl)CCN(C(=O)CCn2ccnc2C)CC1 | -52.6
CCC1Oc2ccc(C)cc2N(CC(=O)N2CCOCC2)C1=O (stereo not shown) | 4.58
CC1Cc2ccccc2N1C(=O)CN1CCC(n2nnc3cc(C(F)(F)F)ccc32)CC1 (stereo not shown) | -67.2
CC(=O)N1CN(C2CC(C)(C)NC(C)(C)C2)Cc2c1sc1c2CCCC1 | 6.77
O=C(C1=C[C@@H](c2coc3ccccc3c2=O)C[C@@H](OCCCCO)O1)N1CCN(Cc2ccc3c(c2)OCO3)CC1 | -49.7
Cc1cc(Br)c(NC(=O)COC(=O)CSc2nnc(-c3ccc(Cl)cc3)o2)c(Br)c1 | 1.39

SMILES | hERG current change (%, negative = inhibition) at 10uM [%]
O=C(O)c1cccc2c(/C=N/Nc3ccccn3)c[nH]c12 | -1.13
Cc1cc(NC(=O)COC(=O)CC2CCCC2)c([N+](=O)[O-])cc1C | 9.34
N#Cc1ccccc1S(=O)(=O)N1CCN(CC(=O)Nc2ccccc2C(=O)NC2CC2)CC1 | -66.5
CCOC(=O)N1CCC(NC(=O)c2cccc3c2C(=O)N(c2ccc(OC)cc2)C3)CC1 | -58.3
O=C(c1ccc(Br)cc1)c1cc([N+](=O)[O-])ccc1N1CCOCC1 | -30.7
Nc1nc(-c2ccccc2)c(-c2ccccc2)s1 | -2.18
COc1ccc(C(=O)N=c2sc3c(C)ccc(OC)c3n2C)cc1 | 6.32
COc1ccc(C(C)=O)c2c1OCCO2 | -3.35
CCN(CC)S(=O)(=O)c1ccc(S(=O)(=O)N2CCCC2C(=O)O)cc1 (stereo not shown) | -0.323
Cc1cc(Cl)cc(C)c1OCCNCc1ccccc1.O=C(O)C(=O)O | -3.66
S=C(c1ccc(-c2cccc(Cl)c2)o1)N1CCOCC1 | 2.46
COc1ccc(NC(=O)C(CCSC)N2C(=O)c3ccccc3C2=O)cc1 (stereo not shown) | -10.3
COc1ccc(NC(NC(=O)c2cccnc2)C(Cl)(Cl)Cl)cc1 (stereo not shown) | 29.3
CCC(C)(C)NC(=O)CN(Cc1cccs1)C(=O)CCC(=O)Nc1nccs1 | -36.6
Br.Cc1cc(C)cc(OCC(=O)NN2Cc3ccccc3C2=N)c1 | -11.6
O=C(N/N=C/c1ccco1)C1CCCC1 | 22.1
O=C(O)c1ccccc1C(=O)NCCCCCCNC(=O)c1ccccc1C(=O)O | 7.63
Cc1ccc(S(=O)(=O)N2CCCCC2)cc1NC(=O)c1ccc2c(=O)n3c(nc2c1)CCCCC3 | -64.1
CCCc1ccc(Oc2cc(N3CCOCC3)nc(-c3ccccc3)n2)cc1 | 21.5
COc1ccc(NC(=O)c2cccc(F)c2)cc1Cl | 1.72
Cc1cccc2c(C(=O)O)c3cccc(C)c3nc12 | 1.39
CC1CCN(c2ccc(/C=N\Nc3nncn3N)cc2[N+](=O)[O-])CC1 | -5.89

SMILES | hERG current change (%, negative = inhibition) at 10uM [%]
Cc1ccccc1CC1CCN(CCCNC(=O)Nc2ccccc2)CC1 | -68.5
COCCNC(=O)c1ccc(CS(=O)(=O)c2ccc(OC)cc2)o1 | -0.154
COC(=O)c1cccc(Oc2cccc(Cl)n2)c1 | 14.7
CCOC(=O)c1c(CNc2ccncc2)n(C)c2cc(Br)c(O)cc12.Cl | 18.8
C=CCn1c(SCc2cccc(OC)c2)nnc1-c1ccncc1 | -15.5
COc1cc2c(cc1OC)-c1cc(NC3CC3)nc(=O)n1CC2 | -24.8
O=C(c1ccc(COc2ccc(F)cc2)o1)n1cccn1 | 4.97
COc1ccc(-c2cnc(SCCNC(=O)c3ccc4c(c3)OCO4)[nH]2)cc1 | -5.44
Cc1c(CCOC(=O)CC23CC4CC(CC(C)(C4)C2)C3)sc[n+]1CC(=O)c1ccccc1.[Br-] | -56.8
Cc1ccc(S(=O)(=O)N2CCN(C(=O)c3c(-c4ccccc4)noc3C)CC2)cc1C | 1.83
COCCCn1c(C23CC4CC(CC(C4)C2)C3)n[nH]c1=S | -5.2
O=C(Nc1cccc(Cl)c1)OCc1cn(-c2ccccc2)nn1 | -52.6
C=CCn1c(SCC(=O)c2ccc(OC)cc2)nnc1-c1cc2cccc(OC)c2o1 | 25.8
O=C1N/C(=C/c2ccc(N3CCOCC3)cc2)C(=O)N1Cc1ccc(F)cc1 | 22.1
O=C(COc1ncnc2ccccc12)N1CCN(S(=O)(=O)c2ccc(Cl)cc2)CC1 | -9.26
CC(C)=CCN1CCN(Cc2cn(C(C)C)c3ccccc23)CC1CCO (stereo not shown) | -10.5
COc1ccc2oc(C(=O)OCC(=O)N3CCCCC3)c(C)c2c1 | 8.71
CCCN1CCC(N2CCN(c3cccc(C(F)(F)F)c3)CC2)CC1 | -75.3
COc1ccc2c(-c3ccccc3)cc(SCC(=O)N(C)C)nc2c1 | -22.9
